In PubChem BioAssay (NCI) one finds growth data, which are given here for 21 compounds.

Assay in all cases: NCI-60 one-dose screen, 48 h (100 = growth as untreated, 0 = no growth, -100 = all killed)
What all share (conditions): 10 µM unless noted

For assay [1], the system named is NCI-H23 lung.
Assay [2] concerns NCI-H226 lung.
The test system of assay [3] is NCI-H322M lung.
Assay [4] deals with HOP-62 NSCLC.
For assay [5], the system named is NCI-H460 lung.
The subject of assay [6] is HOP-92 NSCLC.
Assay [7] relates to NCI-H522 lung.
Assay [8] deals with A549/ATCC NSCLC.
Assay [9] concerns 786-0 renal.
The subject of assay [10] is COLO 205 colon.

SMILES strings stand for the structures. Compounds without any hit were thinned out: in the full panel of roughly 83,000, 20% have a hit.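 Single-dose data. Exposure time 48 hours. Values below 10 considered active.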 Values without a mark were called inactive. Calls of active or inactive are those of the source.

As for `CC(C)(CCCN=C(N)Nc1ccc(Cl)cc1)c1ccc(F)cc1`, the growth in assay [1] was 55.6%; in assay [2] it was 95.6%; in assay [3] it was 70.9%; in [4] it was 69.2%; in assay [5], 46.1%; in [6], 28%. Besides, the growth is 62% in assay [7], 79.6% in assay [8], 73.4% in assay [9] and -54% (active) in [10].
With `CC(=O)O[C@H]1CC[C@]2(C)[C@H]3CC=C4[C@@H]5CC(C)(C)CC[C@]5(C(=O)NCCNCCNCCN)CC[C@@]4(C)[C@]3(C)CC[C@H]2C1(C)C`, the growth in assay [1] was 86.5%; in assay [2], 91.4%; in assay [3] it was 95.2%; in assay [4], 87.5%; in [5], -56.3% (active); in assay [6], 61.9%. Also, the growth in [7] is 54.3%; in assay [8], 43%; in [9], -56.3% (active); in [10] it was -93.1% (active).
For the compound `COc1ccc(-c2n[nH]nc2-c2csc3ccccc23)cc1OC`, the growth in [1] was 35%; in [2], 67.2%; in assay [3] it was 51.7%; in assay [4], 25.2%; in assay [5], 15.7%; in [6], 41.6%. The growth in assay [7] was 7.11% (active); in assay [8], 31.9%; in assay [9] it was 30.7%; in assay [10], 34.7%.
In the case of `CC(=O)O[C@H]1[C@@H]2OC(=O)C(CSc3ccccc3)[C@@H]2C[C@H]2O[C@]2(C)CC/C=C(\C)CCC[C@@H]1C` (stereo partly drawn), the growth in [1] is 53.1%; in assay [2], 47.9%; in assay [3], 38%; in assay [4], 101%; in [5] it was 42.3%; in assay [6], -22.4% (active). For the same compound, the growth in [7] was -87.2% (active); in assay [8], 21.2%; in [9] it was 61.4%; in assay [10], 29.7%.
Regarding `CCN(CC)CCCCNc1c2ccc(Cl)cc2nc2ccc(OC)cc12`, the growth was -42.8% (active) in [1]; -53.7% (active) in assay [2]; -30.4% (active) in assay [3]; 2.75% (active) in assay [4]; -23.8% (active) in assay [5]; -30.7% (active) in assay [6]. The growth in assay [7] was -37.4% (active); in assay [8] it was 9.02% (active); in assay [9] it was -16.6% (active); in [10] it was -52% (active).
In the case of `C=C1C(=O)O[C@H]2[C@H]1CC/C(COC(=O)NCCc1ccc(OC)c(OC)c1)=C\CC[C@@]1(C)O[C@@H]21`, the growth was 59.2% in assay [1]; 82.6% in [2]; 88% in assay [3]; 92.7% in assay [4]; 93.9% in assay [5]; 26.6% in assay [6]. In addition, the growth in assay [7] was -79.9% (active); in assay [8] it was 86.4%; in assay [9], 77.7%; in assay [10], 12.7%.
Consider `Cc1ccc(NS(=O)(=O)c2ccc(-c3cnc(C4CC4)o3)cc2)cc1C`, for which the growth in [1] was 21.2%; in assay [2], 47.6%; in assay [3] it was 42.7%; in [4] it was 33.7%; in [5], 12.3%; in assay [6], 29.6%. Moreover, the growth in assay [7] was -7.94% (active); in [8], 27.1%; in [9], 43.4%; in assay [10] it was -10.1% (active).
Regarding `C/C1=C\CC[C@@]2(C)O[C@H]2[C@H]2OC(=O)C(CN3CCN(CC4C(=O)O[C@H]5[C@H]4CC/C(C)=C/CC[C@@]4(C)O[C@@H]54)CC3)[C@@H]2CC1` (stereo partly drawn), the growth in [1] is 98.5%; in assay [2], 99.2%; in [3] it was 99.3%; in assay [4], 107%; in assay [5] it was 107%; in assay [6], 100%. In addition, the growth in assay [7] was 33.4%; in assay [8], 93.5%; in [9], 109%; in assay [10], 98.2%.
With `COc1cccc(-c2nc3sccn3c2-c2ccnc(NCCCNS(=O)(=O)c3cccc(Cl)c3)c2)c1`, the growth in [1] was 39%; in assay [2], 33.8%; in assay [3], 77.4%; in assay [4], 65%; in [5], 64.8%; in [6], 48.8%. The growth is 43.7% in assay [7], 35.8% in assay [8], 63.9% in assay [9] and 39.8% in assay [10].
With `COc1ccc(-c2cc(C(=O)N=Nc3c(O)[nH]c4ccc(Br)cc34)no2)cc1`, the growth in assay [1] was 87%; in assay [2] it was 86.3%; in assay [4] it was 90.5%; in assay [5] it was 101%; in assay [6], 96.7%; in assay [7] it was 83.2%. Also, the results for the growth in [8], in assay [9] and in assay [10] were 103%, 105% and 114%, respectively.
Consider `COc1ccc(-n2nc(C)c3c(Nc4ccc(NC(=O)Nc5c(Cl)cccc5Cl)cc4)ncnc32)cc1`, for which the growth is 52.1% in assay [1]; 37.2% in assay [2]; 50.3% in [4]; 50.4% in assay [5]; 43.9% in assay [6]; 58% in assay [7]. The growth was 44.6% in assay [8], 55.2% in assay [9] and 70.1% in [10].
On to `CCN1CCN(c2nc(NCCNc3ccnc4cc(Cl)ccc34)c3ccccc3n2)CC1`, for which the growth in [1] was 69%; in assay [2], 27.2%; in assay [4], 24.9%; in assay [5] it was 1.75% (active); in [6], 32.7%; in assay [7], 18%. Besides, the values for the growth in assay [8], in assay [9] and in [10] were 0.344% (active), 4.75% (active) and -60.6% (active), respectively.
In the case of `Nc1n[nH]c2ccc([C@@H]3Nc4ccc5cn[nH]c5c4[C@H]4C5CCC(C5)[C@@H]34)cc12` (stereo partly drawn), the growth was 43.5% in assay [1]; 37.9% in [2]; 48.3% in assay [4]; 1.13% (active) in assay [5]; 104% in assay [6]; 27.1% in assay [7]. Also, the growth in [8] is 24.4%; in assay [9] it was 38.4%; in assay [10], -9.43% (active).
Turning to `CNC(=O)c1cc(Oc2ccc(NC(=O)Nc3ccc(Cl)c(SC)c3)c(F)c2)ccn1`, the growth in assay [1] was 29.7%; in [2], 40.4%; in [4], 62.1%; in [5], 58.2%; in [6], 48.8%; in assay [7], 17.5%. The results for the growth in assay [8], in [9] and in [10] were 39.9%, 88.5% and 24.4%, respectively.
Consider `CCCc1cc(=O)n2c(C(=O)Nc3cccc(C(=O)OCC)c3)c(C(=O)Nc3ccc(F)cc3)sc2n1`, for which the growth in assay [1] is 79.8% [30 µM]; in [2] it was 89% [30 µM]; in assay [4], 36.6% [30 µM]; in assay [5], 23% [30 µM]; in assay [6], -31.5% [30 µM] (active); in assay [7] it was 65% [30 µM]. The growth in assay [8] was 3.58% [30 µM] (active); in assay [9], 15.1% [30 µM]; in assay [10], 72.9% [30 µM].
As for `Cc1cc(N2CCN(c3ccnc4cc(Cl)ccc34)CC2)nc(NC2CCCCC2)n1`, the growth is 29.9% in assay [1]; 64.4% in assay [2]; 29.6% in assay [4]; 1.4% (active) in [5]; 20.4% in assay [6]; 50.2% in assay [7]. Further, the growth in assay [8] was 34%; in assay [9], 37.9%; in assay [10] it was -48.4% (active).
Take `O=C(Cn1cccc(Nc2ccccc2)c1=O)Nc1ccccc1`: the growth in assay [1] is 113%; in assay [2], 103%; in [4] it was 105%; in assay [5], 106%; in assay [6], 97%; in assay [7], 110%. Moreover, the growth is 106% in assay [8], 106% in [9] and 107% in assay [10].
Turning to `NC(CSC(c1ccccc1)(c1ccccc1)c1ccc(Cl)cc1)C(=O)O` (stereo not drawn), the growth is 8.79% (active) in assay [1]; 47.2% in assay [2]; 27.5% in assay [4]; 7.15% (active) in assay [5]; -15.9% (active) in assay [6]; 5.69% (active) in assay [7]. Further, the figures for the growth in assay [8], in [9] and in [10] were -9.59% (active), 25.6% and -13% (active), respectively.
Take `COc1ccc(-c2nc3ccc(-c4nc5ccc(N6CCN(c7ccc(F)cc7)CC6)cc5[nH]4)cc3[nH]2)cc1OC`: the growth in assay [1] was 60.7%; in [2], 66.6%; in assay [4], 75.6%; in assay [5] it was 71.1%; in assay [6] it was 63.6%; in assay [7] it was 45.3%. The figures for the growth in [8], in [9] and in [10] were 77.3%, 79.5% and 30.4%, respectively.
For `CC[C@H]1OC(=O)[C@H](C)[C@@H](O[C@H]2C[C@@](C)(OC)[C@@H](O)[C@H](C)O2)[C@H](C)[C@@H](O[C@@H]2O[C@H](C)C[C@H](N(C)C)[C@H]2O)[C@](C)(O)C[C@H](C)CN(C)[C@H](C)[C@@H](O)[C@]1(C)O`, the growth in [1] is 93.7%; in assay [2] it was 103%; in assay [4] it was 97.7%; in assay [5], 102%; in assay [6] it was 67.5%; in [7], 104%. The growth in assay [8] is 104%; in assay [9], 91.7%; in assay [10], 45.6%.
Turning to `CCN(CC)c1ccc2c(c1)Oc1nc(N)c(C#N)c(N)c1C2Sc1ccc(SC)cc1` (stereo not drawn), the growth in assay [1] is -22.7% (active); in assay [2], -46.9% (active); in assay [4], -25.3% (active); in assay [5], -15.3% (active); in assay [6], -12.5% (active); in assay [7], -50.8% (active). The growth in assay [8] is -2.37% (active); in assay [9], -39.1% (active); in assay [10] it was -73.6% (active).
